Bioassay records (PubChem BioAssay)
GDH-TPI counter-1 = GDH-TPI coupled enzyme inhibition counter-screen | 1.2% of 360,000 active | AID 588335 | inhibition, % at 4.8 µM | GDH-TPI coupled enzyme counterscreen, NADH absorbance; in the data active = inhibition above about 30%;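 also: 0% = DMSO wells and 100% = wells lacking the enzyme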
RecA splice inh = blocks M. tuberculosis RecA intein splicing; inhibition, % (test concentration not listed); cell-free RecA intein splicing, fluorescence; 0.75% of 290,000 active; in the data active = inhibition above about 30%; inconclusive = no clear call, values can overlap the other calls;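 also: 0% = vehicle wells and 100% = reference inhibitor control wells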
Rv3671c inh = inhibits the M. tuberculosis serine protease Rv3671c; 0.048% of 320,000 active; inhibition, % at 5.96 µM; AID 2606; P9WHR9; in the data active = inhibition above about 38%;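 also: extracellular domain of Rv3671c used as enzyme; 0% = enzyme with DMSO and 100% = no enzyme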
Mtb betalactam = beta-lactam sensitization of Mtb H37Rv. M. tuberculosis H37Rv growth with meropenem, percent inhibition. inhibition, % at 25 µM. 0.27% of 330,000 active. AID 434955; call rule not given here;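 also: growth measured after seven days incubation then overnight dye step; 0% = bacteria only wells and 100% = bacteria with antibiotic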
Mtb UGM inh = blocks M. tuberculosis UGM enzyme; P9WIQ1; purified UGM, fluorescence polarization probe displacement; inhibition, % at 10 µM; 0.06% of 320,000 active; AID 504406; in the data active = inhibition above about 10%, passing the limit was not always enough; inconclusive = no clear call, values can overlap the other calls
Target sequence (P9WIQ1 whole entry, looked up): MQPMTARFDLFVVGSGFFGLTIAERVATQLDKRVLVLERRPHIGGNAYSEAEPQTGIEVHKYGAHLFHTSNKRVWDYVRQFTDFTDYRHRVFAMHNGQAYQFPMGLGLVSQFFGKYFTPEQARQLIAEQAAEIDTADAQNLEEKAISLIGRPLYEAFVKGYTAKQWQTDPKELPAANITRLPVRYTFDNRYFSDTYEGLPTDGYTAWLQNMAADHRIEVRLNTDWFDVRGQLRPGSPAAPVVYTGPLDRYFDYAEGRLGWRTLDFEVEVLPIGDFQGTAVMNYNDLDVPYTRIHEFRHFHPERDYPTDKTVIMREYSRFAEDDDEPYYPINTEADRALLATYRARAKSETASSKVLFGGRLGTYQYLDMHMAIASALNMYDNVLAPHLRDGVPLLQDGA
Mtb FBA inh = inhibitors of M. tuberculosis fructose-bisphosphate aldolase | P9WQA3 | purified M. tuberculosis FBA, fluorescence read-out | inhibition, % at 1 µM | 2.3% of 360,000 active | AID 588726;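 also: 0% = vehicle and 100% = reference inhibitor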
Target sequence (P9WQA3 whole entry, looked up): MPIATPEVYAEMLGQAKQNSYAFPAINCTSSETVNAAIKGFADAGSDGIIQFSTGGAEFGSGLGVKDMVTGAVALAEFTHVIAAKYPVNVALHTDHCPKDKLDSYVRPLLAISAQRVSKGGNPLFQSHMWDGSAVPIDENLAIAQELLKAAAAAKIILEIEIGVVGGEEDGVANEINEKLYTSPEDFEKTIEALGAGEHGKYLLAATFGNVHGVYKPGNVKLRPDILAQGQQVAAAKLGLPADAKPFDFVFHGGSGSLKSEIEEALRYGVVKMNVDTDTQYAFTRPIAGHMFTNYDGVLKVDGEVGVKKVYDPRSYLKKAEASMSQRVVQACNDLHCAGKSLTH
Mtb FBA inh conf = Mtb FBA inhibition, confirmed; shares compounds with Mtb FBA inh; purified M. tuberculosis FBA, fluorescence read-out; inhibition, % at 1 µM; 78% of 5,600 active; AID 651616;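 also: 0% = vehicle wells and 100% = reference inhibitor wells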
GDH-TPI counter-2 = counter-screen for M. tuberculosis FBA inhibitors: GDH-TPI coupled enzyme inhibition. shares compounds with Mtb FBA inh. GDH-TPI coupled enzyme counterscreen, fluorescence. inhibition, % at 1 µM. 81% of 5,600 active; in the data active = inhibition above about 10%
Active calls of the source: *; ? = inconclusive; nt = not tested or not shown; + = active, no number. This is a sample that favours compounds with a hit; in the whole collection about 4% have one here. Rule as the data show it, unless noted: active = inhibition above about 27%; inactive = the rest.

SMILES | GDH-TPI counter-1 | RecA splice inh | Rv3671c inh | Mtb betalactam | Mtb UGM inh | Mtb FBA inh | Mtb FBA inh conf | GDH-TPI counter-2
COc1ccc(Nc2nc(N3CCOCC3)nc(N3CCOCC3)n2)c(OC)c1 | -6.0 | 0.5 | -12.2 | -1.8 | 1.8 | -0.3 | nt | nt
COc1cc2c(cc1OC)C(C)N(C(=O)c1cc3c(s1)-c1c(C)cccc1OC3)CC2 (configuration not stated) | 11.9 | 12.7 | -8.1 | 46.3 | 1.7 | 30.6* | 138.6* | 97.0*
Cc1ccc(-c2cc(C(=O)NCCN3CCOCC3)c3ccccc3n2)o1 | 22.7 | -60.7 | -6.3 | -9.0 | 3.3 | 42.8* | 119.7* | 89.5*
CC/C(=N/NC(=O)c1ccccc1)c1ccc(OCCN2CCOCC2)cc1 | 2.6 | 0.8 | 1.1 | 7.0 | -1.8 | 31.0* | 90.9* | 56.6*
CN1c2ccccc2C(=O)/C(=C\Nc2ccc(F)cc2F)S1(=O)=O | -0.8 | -2.2 | -1.2 | -1.9 | -0.3 | 1.4 | nt | nt
NC(=O)c1cnn2c(-c3ccc(Cl)cc3Cl)ccnc12 | 11.0 | -11.0 | -0.3 | -0.9 | 1.3 | 12.3 | nt | nt
c1ccc(-c2cc(-c3nc4ccccc4[nH]3)c3ccccc3n2)cc1 | 23.0 | 6.0 | -181.5 | 32.0 | 0.0 | 60.3* | 68.7* | 71.2*
Cc1cc(=O)n2[nH]cc(-c3ccccc3)c2n1 | 6.8 | -2.1 | nt | -1.3 | 1.1 | 33.9* | 73.5* | 60.4*
COc1ccc2nccc(C(N)=O)c2c1 | -7.2 | -2.5 | 4.6 | -5.2 | -2.4 | 48.9* | 42.5* | 28.3*
N#Cc1ccc(-c2csc(NC(=O)C3CC3)n2)cc1 | 4.7 | -2.2 | -16.1 | 15.3 | 0.4 | 50.2* | 91.1* | 70.8*
COc1ccc(S(=O)(=O)NNC(=O)c2ccccc2-n2cccc2)cc1 | -6.1 | -2.9 | 1.9 | 2.8 | -0.9 | -3.7 | nt | nt
c1ccc(C2=NNC(c3ccco3)=Nc3ccccc32)cc1 | 1.3 | nt | 3.8 | 1.0 | 3.1 | 2.1 | nt | nt
COc1ccc2[nH]c3c(NCCN(C(C)C)C(C)C)ncnc3c2c1 | 1.9 | nt | 4.5 | -1.7 | -1.4 | 53.9* | + | 183.6*
CCC(C)NC(=O)CCc1c(C)nc2c(c(C)nn2-c2ccccc2)c1C (configuration not stated) | 3.5 | -0.6 | -9.2 | 5.4 | -1.0 | 44.4* | 50.5* | 33.9*
Cc1noc(C)c1-c1ccc(C(=O)NCCc2ccccc2)c2occc12 | 7.3 | nt | nt | nt | nt | 0.3 | nt | nt
O=Cc1ccc(N2N=C(c3ccccc3)CC2c2ccccc2)cc1 (configuration not stated) | 7.0 | -170.9 | -5.0 | 3.6 | 0.2 | 86.3* | 135.7* | 89.5*
COc1ccc(CN2Cc3cc(-c4cccc(F)c4)ccc3-n3nncc3C2)cc1 | nt | nt | nt | nt | nt | 1.7 | nt | nt
O=C(C(=O)c1cc(Br)ccc1O)c1cc(Br)ccc1O | 12.4 | nt | nt | nt | nt | -2.5 | nt | nt
COc1ccccc1CNC(=O)COc1ccc(S(=O)(=O)N2CCOCC2)cc1C | -7.0 | 1.9 | 2.8 | -6.4 | 0.1 | 0.6 | nt | nt
O=C(CSc1nc2nc(-c3cccs3)cc(C(F)(F)F)c2c(=O)[nH]1)NCc1ccco1 | 7.4 | 0.1 | 3.0 | -13.3 | 2.1 | 94.8* | 1.8 | -8.3
CCOC(=O)C1CCCN(C(=O)c2cc3c(=O)n4ccccc4nc3s2)C1 (configuration not stated) | 16.5 | -61.3 | -4.4 | -19.2 | 1.3 | 63.3* | 9.6 | -7.1
N#Cc1nc(-c2ccccc2Cl)oc1NCc1ccco1 | 9.0 | 7.1 | -21.0 | 1.5 | 3.0 | 8.9 | nt | nt
C=CCOc1cccc(CNc2cccc(C(=O)O)c2)c1 | 6.9 | -2.8 | 13.4 | -0.3 | 2.7 | 27.5* | 1.9 | 5.8
Cc1cccc(N(C(=O)c2ccc(CN3CCOCC3)o2)C(C(=O)NC(C)(C)C)c2ccc(F)cc2)c1 (configuration not stated) | -2.5 | 3.8 | 4.5 | -9.0 | 0.4 | 4.3 | nt | nt
CC(=O)Oc1ccc(/C=C2/Oc3ccccc3C2=O)cc1 | 24.3 | -0.4 | -8.5 | 91.8 | 0.6 | 2.1 | nt | nt
SMILES | GDH-TPI counter-1 | RecA splice inh | Rv3671c inh | Mtb betalactam | Mtb UGM inh | Mtb FBA inh | Mtb FBA inh conf | GDH-TPI counter-2
COc1ccccc1N1CCN(CC(=O)NCC2CCCO2)CC1 (configuration not stated) | 5.6 | -0.2 | 4.7 | -0.4 | 0.8 | -1.0 | nt | nt
CCCCC1C(C#N)=C(C)NC2=C1C(=O)CC(C)(C)C2 (configuration not stated) | 11.9 | -97.1 | -1.4 | -4.7 | 3.0 | 56.5* | 62.6* | 45.1*
Cn1cc(/C=C(\NC(=O)c2ccccc2Cl)C(=O)NCCN2CCOCC2)c2ccccc21 | 25.4 | 0.2 | -0.2 | -2.1 | 0.4 | -4.1 | nt | nt
Cc1cc(C)c(NC(=O)CNC(=O)c2cc(C3CC3)nc3c2cnn3C(C)C)c(C)c1 | 8.0 | nt | nt | nt | nt | 34.5* | 120.9* | 92.2*
COc1cc2c(cc1OC)-c1cc(Nc3ccccc3)nc(=O)n1CC2 | 18.4 | 14.1 | 8.3 | -0.2 | 1.8 | 9.2 | nt | nt
O=c1oc2c(O)cccc2cc1-c1nc2ccccc2[nH]1 | 4.8 | -181.0 | nt | 11.0 | -3.6 | 55.2* | 141.9* | 103.2*
COc1ccc(-c2nnc(-c3ccc(C)cc3)o2)cc1 | -2.1 | 2.8 | 5.0 | 55.4 | -0.5 | 62.4* | 7.4 | -4.0
CCc1nc(Nc2ccncc2)c2oc3ccccc3c2n1 | 40.1* | 0.3 | 3.9 | 5.3 | -3.6 | 56.8* | 48.8* | 40.9*
COC(=O)C1=CN(C2CC2)C=C(C(=O)OC)C1c1ccc(C(F)(F)F)cc1 | -1.3 | -44.2 | 3.8 | -3.5 | 4.2 | 25.0 | nt | nt
Cc1onc(-c2ccccc2Cl)c1C(=O)Nc1nnc(-c2ccc(Br)cc2)s1 | 36.5* | 5.4 | -15.9 | 0.1 | -1.4 | 92.0* | 118.6* | 99.0*
COc1cccc(C2NC(=S)NC(C)=C2C(=O)c2ccccc2)c1OC (configuration not stated) | 25.5 | 3.9 | 2.6 | -7.3 | 2.5 | -1.6 | nt | nt
O=C(/C=C/c1ccccc1)NC(=S)Nc1ccccc1 | 25.4 | 2.2 | 0.6 | 6.1 | -1.1 | 27.5* | 6.1 | -0.7
CCC(=O)Oc1ccc2c(C)cc(=O)oc2c1C(=O)CC | 7.7 | 5.2 | 4.8 | -1.9 | 2.2 | 7.7 | nt | nt
O=c1[nH]nc(-c2cc(-c3ccccc3)nc3ccccc23)o1 | 29.0 | nt | nt | nt | nt | 65.0* | 121.6* | 93.7*
Cc1ccc(-c2cc(C(=O)N3CCN(c4ccccc4O)CC3)c3ccccc3n2)o1 | 7.3 | -1.7 | 2.1 | 76.7 | 0.7 | 38.1* | 106.4* | 103.4*
CCCC(c1nnnn1Cc1ccc(OC)cc1)N1CCN(c2ccccc2)CC1 (configuration not stated) | -2.2 | -10.9 | nt | nt | nt | 4.3 | nt | nt
COc1ccc(CN(C)C(=O)c2cccc(S(=O)(=O)N3CCN(c4ccccc4)CC3)c2)c(OC)c1OC | -0.7 | 5.5 | -0.8 | -3.4 | 1.5 | 2.2 | nt | nt
O=C(COC(=O)COc1ccc(Br)cc1)NCC1CCCO1 (configuration not stated) | -2.6 | nt | -5.3 | -3.1 | 7.5 | 3.0 | nt | nt
CCC(C)Sc1ccc(-c2nc3ccccn3c2NCc2ccccc2)cc1OC (configuration not stated) | 3.6 | nt | -1.8 | 95.2 | 0.3 | 40.8* | 115.5* | 89.8*
COc1cc(/C=C2\SC(N3CCc4ccccc4C3)=NC2=O)cc(OC)c1OC | 27.4 | -0.3 | 6.6 | -2.9 | -2.7 | -0.7 | nt | nt
